# From the supplement of paper PMC11732987, “Enantioselective OTUD7B fragment discovery through chemoproteomics screening and high-throughput optimisation” (Communications Chemistry, 2025)
# A number with no mark means an inactive call.
# Legend:
# Test in all cases: log2 ratio of Biotin-Ahx-Ub-VS probe labelling (fragment/DMSO); higher = less target engagement (more negative = stronger competition), active = hit call of the paper (q ≤ 0.05, log2 ratio ≤ -1)
# Conditions in all cases: compound concentration: 200 uM; treatment time: 3 h
# [1] = target: T1, USP19 (UniProt O94966)
# T1 sequence (whole entry): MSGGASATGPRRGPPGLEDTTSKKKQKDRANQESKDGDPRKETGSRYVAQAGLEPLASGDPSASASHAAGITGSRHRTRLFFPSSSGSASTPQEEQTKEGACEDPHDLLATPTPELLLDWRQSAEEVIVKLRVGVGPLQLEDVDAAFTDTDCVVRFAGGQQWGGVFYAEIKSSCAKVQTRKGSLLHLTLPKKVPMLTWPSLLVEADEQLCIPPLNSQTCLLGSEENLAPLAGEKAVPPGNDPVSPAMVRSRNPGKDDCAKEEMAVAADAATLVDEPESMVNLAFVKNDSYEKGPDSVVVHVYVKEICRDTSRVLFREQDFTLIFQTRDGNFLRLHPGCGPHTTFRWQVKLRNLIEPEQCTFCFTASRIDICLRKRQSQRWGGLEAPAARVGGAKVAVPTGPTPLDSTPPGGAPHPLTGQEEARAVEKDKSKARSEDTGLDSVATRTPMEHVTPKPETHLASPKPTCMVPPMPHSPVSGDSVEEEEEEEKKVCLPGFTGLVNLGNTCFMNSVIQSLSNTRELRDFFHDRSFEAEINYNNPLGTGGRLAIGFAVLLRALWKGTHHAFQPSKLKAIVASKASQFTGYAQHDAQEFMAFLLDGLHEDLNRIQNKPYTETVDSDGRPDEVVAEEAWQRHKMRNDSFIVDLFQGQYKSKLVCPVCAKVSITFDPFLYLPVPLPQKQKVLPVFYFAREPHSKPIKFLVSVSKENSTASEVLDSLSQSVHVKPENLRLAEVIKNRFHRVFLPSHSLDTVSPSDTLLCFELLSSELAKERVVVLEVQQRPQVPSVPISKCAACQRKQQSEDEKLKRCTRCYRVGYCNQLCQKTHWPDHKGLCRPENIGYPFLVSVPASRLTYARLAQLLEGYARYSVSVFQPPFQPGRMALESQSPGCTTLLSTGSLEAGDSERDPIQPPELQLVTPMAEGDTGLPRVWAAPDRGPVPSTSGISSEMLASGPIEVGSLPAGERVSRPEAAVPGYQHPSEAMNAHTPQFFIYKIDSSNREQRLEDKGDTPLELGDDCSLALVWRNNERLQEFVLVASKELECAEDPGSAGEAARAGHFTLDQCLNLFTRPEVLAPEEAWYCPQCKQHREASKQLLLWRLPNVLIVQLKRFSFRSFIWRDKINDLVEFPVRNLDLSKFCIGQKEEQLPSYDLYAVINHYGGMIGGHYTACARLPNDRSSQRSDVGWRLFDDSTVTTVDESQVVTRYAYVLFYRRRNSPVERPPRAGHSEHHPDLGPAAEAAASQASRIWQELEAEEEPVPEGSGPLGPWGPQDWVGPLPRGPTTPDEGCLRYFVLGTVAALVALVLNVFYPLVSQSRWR
# Method in brief: (§1)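 Global-median-normalised Spectronaut label-free quantities were compared by unpaired t-test, and values are average log2 ratios of fragment over vehicle. Only proteins with ≥2 unique peptides were used. HEK293T lysate (495 µg per sample) was treated in triplicate with fragment at 200 µM or vehicle for 3 h and then with Biotin-Ahx-Ub-VS at 0.5 µM final for 1 h. Labelled DUBs were then NeutrAvidin-enriched, digested with LysC and trypsin, and run by diaPASEF LC-MS/MS.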
# [2] = target: T2, USP22 (UniProt Q9UPT9)
# T2 sequence (whole entry): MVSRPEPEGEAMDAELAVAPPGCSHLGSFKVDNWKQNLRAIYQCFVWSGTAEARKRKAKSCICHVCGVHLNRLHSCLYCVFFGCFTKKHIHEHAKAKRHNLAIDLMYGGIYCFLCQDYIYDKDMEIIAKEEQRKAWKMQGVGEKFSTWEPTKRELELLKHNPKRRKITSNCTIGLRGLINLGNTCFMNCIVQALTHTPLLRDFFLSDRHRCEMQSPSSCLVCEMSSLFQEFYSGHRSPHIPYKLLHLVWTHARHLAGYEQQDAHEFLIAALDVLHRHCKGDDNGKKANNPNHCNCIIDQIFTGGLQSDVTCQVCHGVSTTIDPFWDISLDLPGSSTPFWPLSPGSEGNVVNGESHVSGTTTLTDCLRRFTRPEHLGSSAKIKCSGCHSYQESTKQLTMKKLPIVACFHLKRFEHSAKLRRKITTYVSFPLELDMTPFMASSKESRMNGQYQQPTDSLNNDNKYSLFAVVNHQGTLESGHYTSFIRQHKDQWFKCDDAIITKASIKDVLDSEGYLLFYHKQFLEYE
# Method in brief: as §1
# [3] = target: USP24 (UniProt Q9UPU5)
# Method in brief: as §1
# [4] = target: T3, USP25 (UniProt Q9UHP3)
# T3 sequence (whole entry): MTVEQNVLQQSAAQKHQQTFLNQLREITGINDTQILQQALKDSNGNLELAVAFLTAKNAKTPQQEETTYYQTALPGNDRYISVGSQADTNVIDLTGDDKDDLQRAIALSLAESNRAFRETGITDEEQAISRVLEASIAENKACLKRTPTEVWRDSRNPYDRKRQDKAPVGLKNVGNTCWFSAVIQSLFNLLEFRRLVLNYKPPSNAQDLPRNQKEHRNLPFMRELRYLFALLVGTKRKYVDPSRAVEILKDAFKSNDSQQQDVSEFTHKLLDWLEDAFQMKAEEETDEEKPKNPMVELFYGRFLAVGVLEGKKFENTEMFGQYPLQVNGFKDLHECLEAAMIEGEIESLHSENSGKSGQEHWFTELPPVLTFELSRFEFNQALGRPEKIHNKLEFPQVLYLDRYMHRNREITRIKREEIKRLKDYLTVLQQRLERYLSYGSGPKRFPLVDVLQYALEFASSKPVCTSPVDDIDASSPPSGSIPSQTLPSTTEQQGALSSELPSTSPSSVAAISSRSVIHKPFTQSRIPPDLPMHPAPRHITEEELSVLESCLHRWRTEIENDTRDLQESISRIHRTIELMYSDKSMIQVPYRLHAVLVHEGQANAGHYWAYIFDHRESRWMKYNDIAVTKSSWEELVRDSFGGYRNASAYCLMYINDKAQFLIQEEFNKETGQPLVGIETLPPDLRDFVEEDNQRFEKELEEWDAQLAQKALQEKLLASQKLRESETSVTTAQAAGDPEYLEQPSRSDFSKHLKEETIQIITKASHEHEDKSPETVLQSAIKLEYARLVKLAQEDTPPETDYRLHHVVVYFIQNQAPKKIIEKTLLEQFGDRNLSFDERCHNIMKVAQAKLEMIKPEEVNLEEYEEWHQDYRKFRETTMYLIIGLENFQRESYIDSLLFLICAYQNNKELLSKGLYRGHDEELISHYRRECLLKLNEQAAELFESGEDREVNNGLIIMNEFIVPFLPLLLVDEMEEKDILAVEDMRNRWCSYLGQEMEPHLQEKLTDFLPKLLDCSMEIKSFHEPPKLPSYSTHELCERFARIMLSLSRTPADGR
# Method in brief: as §1
# [5] = target: T4, USP28 (UniProt Q96RU2)
# T4 sequence (whole entry): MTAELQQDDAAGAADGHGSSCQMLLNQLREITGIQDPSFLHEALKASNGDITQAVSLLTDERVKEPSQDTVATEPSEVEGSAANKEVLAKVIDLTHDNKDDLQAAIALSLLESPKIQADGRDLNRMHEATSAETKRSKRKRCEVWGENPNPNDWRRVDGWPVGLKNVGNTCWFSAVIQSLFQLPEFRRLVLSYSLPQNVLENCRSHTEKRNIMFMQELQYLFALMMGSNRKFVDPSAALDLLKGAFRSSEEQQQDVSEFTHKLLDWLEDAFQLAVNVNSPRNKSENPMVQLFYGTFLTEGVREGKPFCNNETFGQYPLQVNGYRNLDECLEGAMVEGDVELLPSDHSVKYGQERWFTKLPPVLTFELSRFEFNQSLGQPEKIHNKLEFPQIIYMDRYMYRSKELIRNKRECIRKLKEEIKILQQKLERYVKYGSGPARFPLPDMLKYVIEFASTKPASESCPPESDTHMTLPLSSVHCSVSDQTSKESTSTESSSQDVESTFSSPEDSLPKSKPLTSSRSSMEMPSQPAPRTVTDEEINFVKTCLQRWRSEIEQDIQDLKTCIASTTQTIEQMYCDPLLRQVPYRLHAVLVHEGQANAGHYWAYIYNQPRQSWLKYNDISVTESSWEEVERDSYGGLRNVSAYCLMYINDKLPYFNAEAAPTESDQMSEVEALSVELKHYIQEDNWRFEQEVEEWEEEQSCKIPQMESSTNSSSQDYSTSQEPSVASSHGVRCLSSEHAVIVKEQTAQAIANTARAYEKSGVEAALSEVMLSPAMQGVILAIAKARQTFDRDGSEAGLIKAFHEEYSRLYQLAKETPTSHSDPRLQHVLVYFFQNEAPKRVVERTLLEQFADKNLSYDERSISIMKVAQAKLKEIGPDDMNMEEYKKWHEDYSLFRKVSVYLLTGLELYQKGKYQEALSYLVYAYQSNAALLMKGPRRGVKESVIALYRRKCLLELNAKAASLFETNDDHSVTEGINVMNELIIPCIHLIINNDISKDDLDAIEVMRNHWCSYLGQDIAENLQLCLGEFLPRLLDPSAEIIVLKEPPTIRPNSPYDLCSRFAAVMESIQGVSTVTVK
# Method in brief: as §1
# USP24, sequence (Q9UPU5 whole entry): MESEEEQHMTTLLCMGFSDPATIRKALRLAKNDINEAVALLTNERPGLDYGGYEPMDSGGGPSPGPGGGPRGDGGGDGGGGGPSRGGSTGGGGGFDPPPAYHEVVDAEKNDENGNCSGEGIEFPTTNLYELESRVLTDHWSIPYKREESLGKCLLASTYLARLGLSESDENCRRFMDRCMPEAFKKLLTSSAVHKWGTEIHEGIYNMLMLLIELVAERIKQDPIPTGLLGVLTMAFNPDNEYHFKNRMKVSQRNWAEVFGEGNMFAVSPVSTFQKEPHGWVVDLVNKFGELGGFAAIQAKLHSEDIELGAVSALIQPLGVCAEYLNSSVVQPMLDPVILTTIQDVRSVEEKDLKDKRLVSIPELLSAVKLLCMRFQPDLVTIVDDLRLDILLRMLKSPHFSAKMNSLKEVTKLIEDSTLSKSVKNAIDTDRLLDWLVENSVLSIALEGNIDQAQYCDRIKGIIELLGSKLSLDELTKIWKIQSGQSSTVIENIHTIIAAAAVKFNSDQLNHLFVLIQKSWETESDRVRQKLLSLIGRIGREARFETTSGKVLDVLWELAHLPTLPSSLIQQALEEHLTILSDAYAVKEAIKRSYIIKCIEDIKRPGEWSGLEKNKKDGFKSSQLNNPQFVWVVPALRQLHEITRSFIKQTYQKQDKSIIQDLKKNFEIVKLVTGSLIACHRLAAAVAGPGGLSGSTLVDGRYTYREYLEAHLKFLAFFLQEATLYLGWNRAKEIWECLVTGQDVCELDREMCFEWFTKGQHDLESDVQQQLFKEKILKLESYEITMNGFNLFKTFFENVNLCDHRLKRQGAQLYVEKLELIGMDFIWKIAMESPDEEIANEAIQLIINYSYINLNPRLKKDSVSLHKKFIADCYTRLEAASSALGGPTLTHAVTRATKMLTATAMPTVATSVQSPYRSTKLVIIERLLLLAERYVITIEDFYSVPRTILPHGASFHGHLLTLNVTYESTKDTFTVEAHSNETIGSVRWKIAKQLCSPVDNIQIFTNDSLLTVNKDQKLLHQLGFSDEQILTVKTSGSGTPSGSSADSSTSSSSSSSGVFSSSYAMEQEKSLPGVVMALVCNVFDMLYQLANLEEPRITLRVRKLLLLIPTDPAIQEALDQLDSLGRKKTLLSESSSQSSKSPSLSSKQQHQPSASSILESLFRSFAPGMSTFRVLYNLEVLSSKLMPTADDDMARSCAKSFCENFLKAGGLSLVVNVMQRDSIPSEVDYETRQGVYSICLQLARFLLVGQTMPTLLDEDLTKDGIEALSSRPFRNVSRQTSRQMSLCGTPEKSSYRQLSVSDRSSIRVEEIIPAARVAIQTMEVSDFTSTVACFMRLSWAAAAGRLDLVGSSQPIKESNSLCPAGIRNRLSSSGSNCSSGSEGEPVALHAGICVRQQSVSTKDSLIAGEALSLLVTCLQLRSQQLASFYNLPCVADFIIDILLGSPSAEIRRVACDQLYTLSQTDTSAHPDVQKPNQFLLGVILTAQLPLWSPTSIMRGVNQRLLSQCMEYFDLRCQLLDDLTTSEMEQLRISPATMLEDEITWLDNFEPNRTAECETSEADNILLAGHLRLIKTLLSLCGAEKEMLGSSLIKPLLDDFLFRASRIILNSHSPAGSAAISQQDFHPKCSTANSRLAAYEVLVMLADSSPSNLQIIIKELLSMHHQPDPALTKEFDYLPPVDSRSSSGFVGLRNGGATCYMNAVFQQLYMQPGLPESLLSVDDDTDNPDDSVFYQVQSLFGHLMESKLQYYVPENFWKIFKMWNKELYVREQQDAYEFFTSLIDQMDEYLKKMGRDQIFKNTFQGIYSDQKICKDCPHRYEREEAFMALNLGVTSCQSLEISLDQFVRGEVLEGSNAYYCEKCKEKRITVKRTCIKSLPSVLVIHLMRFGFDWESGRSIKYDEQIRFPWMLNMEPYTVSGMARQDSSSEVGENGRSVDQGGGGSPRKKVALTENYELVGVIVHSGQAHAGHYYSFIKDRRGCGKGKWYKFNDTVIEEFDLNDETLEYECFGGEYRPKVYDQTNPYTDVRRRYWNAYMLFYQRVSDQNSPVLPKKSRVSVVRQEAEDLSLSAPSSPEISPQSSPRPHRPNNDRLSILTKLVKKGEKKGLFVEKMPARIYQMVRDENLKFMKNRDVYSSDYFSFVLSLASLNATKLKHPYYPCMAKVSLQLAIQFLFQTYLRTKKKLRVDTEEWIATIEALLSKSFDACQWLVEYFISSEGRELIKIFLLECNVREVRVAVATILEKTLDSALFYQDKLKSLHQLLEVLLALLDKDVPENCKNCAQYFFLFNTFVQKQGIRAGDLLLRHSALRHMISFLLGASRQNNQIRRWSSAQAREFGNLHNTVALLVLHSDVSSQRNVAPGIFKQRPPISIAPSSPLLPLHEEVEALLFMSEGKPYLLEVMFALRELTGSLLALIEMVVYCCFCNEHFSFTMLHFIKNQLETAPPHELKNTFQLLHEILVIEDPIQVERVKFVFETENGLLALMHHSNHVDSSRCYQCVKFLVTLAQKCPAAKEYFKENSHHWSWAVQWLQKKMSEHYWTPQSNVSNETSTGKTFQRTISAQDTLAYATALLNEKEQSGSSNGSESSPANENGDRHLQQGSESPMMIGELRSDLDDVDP
smiles,measurement,setting,value
COc1cc(Cl)c(C)cc1NC(=O)CCl,log2 ratio of Biotin-Ahx-Ub-VS probe labelling,[1],-0.357
same,log2 ratio of Biotin-Ahx-Ub-VS probe labelling,[2],-0.0389
same,log2 ratio of Biotin-Ahx-Ub-VS probe labelling,[3],-1.3 (active)
same,log2 ratio of Biotin-Ahx-Ub-VS probe labelling,[4],-0.839
same,log2 ratio of Biotin-Ahx-Ub-VS probe labelling,[5],-0.742
